# Data as given in PubChem BioAssay (EPA / NIEHS).
# Activity calls are given as the source filed them. Rule for the calls: active = hit-call score of the fitted dose curve at least 0.9, where 1 is the maximum; inactive = score below 0.9.
# Key:
# Conditions in all cases: mRNA level, 48 h; actives raise or lower the signal
# [1] = read-out: Paternally Expressed 10 (PEG10), PEG10 (gene 23089); experiment: LTEA_HepaRG_PEG10: Life Technologies and Expression Analysis (LTEA) Assay for Paternally Expressed 10 (PEG10) using HepaRG (AID 2283520)
# Outline: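 Differentiated HepaRG cells, plated 48 h then switched to serum-free induction medium, were exposed in duplicate for 48 h to eight half-log concentrations topping at 100 uM in 0.5% DMSO. PEG10 mRNA was quantified by TaqMan qRT-PCR, normalised to ACTB, GAPDH and POLR2A.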
# [2] = read-out: Nuclear factor NF-kappa-B p105 subunit (Homo sapiens) (UniProt P19838); experiment: LTEA_HepaRG_NFKB1: Life Technologies and Expression Analysis (LTEA) Assay for Nuclear Factor Kappa B Subunit 1 (NFKB1) using HepaRG (AID 2283521);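 for outcome: TaqMan qRT-PCR transcript normalised to ACTB GAPDH and POLR2A housekeeping genes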
# Protocol: LTEA_HepaRG is a cell based, multiplexed-readout assay that uses HepaRG, a human liver cell line, with measurements taken at 48 hours after chemical dosing on a 96-well plate.LTEA_HepaRG_NFKB1 is one of 102 assay component(s) measured in the LTEA HepaRG cell culture assay. It is a marker of Cell proliferation, survival, death.Data from the assay component LTEA_HepaRG_NFKB1 was analyzed into 1 endpoint. This assay endpoint, LTEA_HepaRG_NFKB1, was analyzed with bidirectional fitting relative to DMSO as the negative control and baseline of activity. Using a type of inducible reporter, measures of mRNA induction for gain or loss-of-signal activity can be used to understand regulation of transcription factor activity. To generalize the intended target to other relatable targets, this assay endpoint is annotated to the dna binding intended target family, where the subfamily is NF-kappa B.
# A total of 1060 chemcials from the ToxCast library were tested in eight-point concentration-response experiments. Cell culture and cytotoxicity assays were conducted at Thermo Fisher Scientific's Custom Services facility (Madison, WI). A single lot of human HepaRG cells (Thermo Fisher Scientific, Frederick, MD) was used for the cell culture experiments. 96-well format collagen type I coated plates of human HepaRG cells were prepared using established methods. Briefly, cryopreserved HepaRG cells were thawed, plated at a density of approximately 100,000 cells/well in HepaRG Thaw, Plate, and General Purpose media (HPRG770, Thermo Fisher Scientific), and incubated for 48 hours. 0.5% DMSO was selected as vehicle control to balance the requisite need of DMSO in HepaRG cultures to maintain differentiation (for example, baseline metabolism, proportions of hepatocytes vs. cholangiocytes), while enabling further hepatic receptor pathway activation (for example, PXR and CAR) in response to chemical exposure. 48 hours after plating, the culture medium was replaced with HepaRG Serum-Free Incudtion Media. Cells were exposed to each test chemical in duplicate and maintained in CO2 incubators for another 48 hours. Chemical plates were thawed to room temperature and 200x concentrations of treatment groups were prepared. 8-point conentration-reponse curves were made with the highest exposure at 100 uM, followed by half-log dilutions, all in 0.5% DMSO. Each test plate contained variouse controls, induction positive controls (1mM phenobarbital), cytotoxicity positive controls ([…] aflatoxin B1), vehicle controls (0.5% DMSO), and total lysis controls (0.5% DMSO). Cell morphology images were taken using an Essen IncuCyte FLR automated microscope, with six 96-well plates imaged in about 24 minutes. Images were captured and exported and JPEG files. Spent culture media was transfered to black-well plates for the LDH assay, and remaining media was sorted at -80 C for later use. Cells were treated with RLT buffer and frozen until shipped for gene expression analysis. Total RNA was isolated from the cell suspension in 75 uL of Buffer RLT (Qiagen, Germantown, MD 20874) by Quintiles/Expression Analysis (Durham, NC) using a custom isolation procedure. Total RNA from each plate well was transferred to a preamplification plate. Fluidigm's 96.96 Dynamic ArrayTM (Fluidigm, Amsterdam, the Netherlands) technology was used for gene expression analyses by quantitative reverse transcription polymerase chain reaction (qRT-PCR, performed by Quintiles/Expression Analysis, Durham, NC)89. Standard TaqManTM Assays (Applied Biosystems/ThermoFisher Scientific, Foster City, CA) were used to assess the expression of 93 genes selected based on their selectivity and sensitivity to important hepatic receptors known to be modulated by environmental chemicals; importance in human hepatocyte functionality; and hepatotoxicity. […]
# [3] = read-out: Protein phosphatase 2A (PPP2R4), PTPA (gene 5524); experiment: LTEA_HepaRG_PPP2R4: Life Technologies and Expression Analysis (LTEA) Assay for Protein phosphatase 2A (PPP2R4) using HepaRG (AID 2283522)
# Outline: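 Differentiated HepaRG cells in serum-free induction medium were exposed in duplicate for 48 h to eight concentrations, top 100 uM with half-log dilutions, in 0.5% DMSO. PPP2R4 mRNA was quantified by TaqMan qRT-PCR, normalized to ACTB, GAPDH and POLR2A.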
# [4] = read-out: Phosphatase and tensin (PTEN), PTEN (gene 5728); experiment: LTEA_HepaRG_PTEN: Life Technologies and Expression Analysis (LTEA) Assay for Phosphatase and tensin (PTEN) using HepaRG (AID 2283523)
# Outline: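 Differentiated human HepaRG cells, plated 48 h then switched to serum-free induction medium, were exposed in duplicate for 48 h to eight half-log concentrations up to 100 uM in 0.5% DMSO. PTEN mRNA measured by TaqMan qRT-PCR, normalized to ACTB/GAPDH/POLR2A, bidirectional fit versus DMSO.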
# [5] = read-out: solute carrier (SLC22A1), SLC22A1 (gene 6580); experiment: LTEA_HepaRG_SLC22A1: Life Technologies and Expression Analysis (LTEA) Assay for solute carrier (SLC22A1) using HepaRG (AID 2283524)
# Outline: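 Human HepaRG cells were plated 48 h, switched to serum-free induction medium, then exposed in duplicate for 48 h to 8-point half-log series from 100 uM in 0.5% DMSO. SLC22A1 mRNA measured by qRT-PCR, normalized to ACTB/GAPDH/POLR2A, fitted bidirectionally versus DMSO.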
# [6] = read-out: Pyruvate Dehydrogenase Kinase 4 (PDK4), PDK4 (gene 5166); experiment: LTEA_HepaRG_PDK4: Life Technologies and Expression Analysis (LTEA) Assay for Pyruvate Dehydrogenase Kinase 4 (PDK4) using HepaRG (AID 2283525)
# Outline: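 Differentiated human HepaRG cells, pre-cultured 48 h, were exposed in duplicate for 48 h in serum-free induction medium to eight half-log concentrations up to 100 uM in 0.5% DMSO. PDK4 mRNA was quantified by qRT-PCR, normalized to ACTB, GAPDH and POLR2A, bidirectional fitting versus DMSO.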
# [7] = read-out: NAD(P)H dehydrogenase [quinone] 1 (NQO1), NQO1 (gene 1728); experiment: LTEA_HepaRG_NQO1: Life Technologies and Expression Analysis (LTEA) Assay for NAD(P)H dehydrogenase [quinone] 1 (NQO1) using HepaRG (AID 2283526)
# Outline: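 Differentiated HepaRG cells, plated 48 h and then switched to serum-free induction medium, were exposed in duplicate for 48 h to 8-point half-log concentrations up to 100 uM in 0.5% DMSO. mRNA measured by qRT-PCR, normalized to ACTB, GAPDH, POLR2A; bidirectional fit versus DMSO.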
# [8] = read-out: Nuclear factor erythroid 2-related factor 2 (Homo sapiens) (UniProt Q16236); experiment: LTEA_HepaRG_NFE2L2: Life Technologies and Expression Analysis (LTEA) Assay for Nuclear factor erythroid 2-related factor 2 (NFE2L2) Transcription Factor using HepaRG (AID 2283527);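 for outcome: TaqMan qRT-PCR transcript level normalised to ACTB GAPDH and POLR2A housekeeping genes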
# Outline: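 Differentiated human HepaRG cells in serum-free induction medium were exposed for 48 h to eight concentrations (top 100 uM, half-log dilutions, 0.5% DMSO), in duplicate. NFE2L2 mRNA was quantified by TaqMan qRT-PCR, normalized to ACTB, GAPDH and POLR2A, with bidirectional fitting versus DMSO.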
# [9] = read-out: succinate dehydrogenase complex iron sulfur subunit B (SDHB), SDHB (gene 6390); experiment: LTEA_HepaRG_SDHB: Life Technologies and Expression Analysis (LTEA) Assay for succinate dehydrogenase complex iron sulfur subunit B (SDHB) using HepaRG (AID 2283528)
# Outline: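 HepaRG cells (~100,000/well, plated 48 h) exposed in duplicate for 48 h in serum-free induction medium to 8-point half-log series from 100 uM in 0.5% DMSO; mRNA by qRT-PCR normalised to ACTB, GAPDH, POLR2A; bidirectional fit versus DMSO.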
# [10] = read-out: Signal transducer and activator of transcription 3 (Homo sapiens) (UniProt P40763); experiment: LTEA_HepaRG_STAT3: Life Technologies and Expression Analysis (LTEA) Assay for Signal transducer and activator of transcription (STAT3) using HepaRG (AID 2283529)
# Outline: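 Differentiated human HepaRG cells in serum-free induction medium were exposed in duplicate for 48 h to eight half-log concentrations up to 100 uM in 0.5% DMSO. STAT3 mRNA was quantified by TaqMan qRT-PCR, normalized to ACTB, GAPDH and POLR2A, and fitted bidirectionally against DMSO.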
# Chain of Nuclear factor NF-kappa-B p105 subunit (Homo sapiens) (P19838 whole entry, looked up): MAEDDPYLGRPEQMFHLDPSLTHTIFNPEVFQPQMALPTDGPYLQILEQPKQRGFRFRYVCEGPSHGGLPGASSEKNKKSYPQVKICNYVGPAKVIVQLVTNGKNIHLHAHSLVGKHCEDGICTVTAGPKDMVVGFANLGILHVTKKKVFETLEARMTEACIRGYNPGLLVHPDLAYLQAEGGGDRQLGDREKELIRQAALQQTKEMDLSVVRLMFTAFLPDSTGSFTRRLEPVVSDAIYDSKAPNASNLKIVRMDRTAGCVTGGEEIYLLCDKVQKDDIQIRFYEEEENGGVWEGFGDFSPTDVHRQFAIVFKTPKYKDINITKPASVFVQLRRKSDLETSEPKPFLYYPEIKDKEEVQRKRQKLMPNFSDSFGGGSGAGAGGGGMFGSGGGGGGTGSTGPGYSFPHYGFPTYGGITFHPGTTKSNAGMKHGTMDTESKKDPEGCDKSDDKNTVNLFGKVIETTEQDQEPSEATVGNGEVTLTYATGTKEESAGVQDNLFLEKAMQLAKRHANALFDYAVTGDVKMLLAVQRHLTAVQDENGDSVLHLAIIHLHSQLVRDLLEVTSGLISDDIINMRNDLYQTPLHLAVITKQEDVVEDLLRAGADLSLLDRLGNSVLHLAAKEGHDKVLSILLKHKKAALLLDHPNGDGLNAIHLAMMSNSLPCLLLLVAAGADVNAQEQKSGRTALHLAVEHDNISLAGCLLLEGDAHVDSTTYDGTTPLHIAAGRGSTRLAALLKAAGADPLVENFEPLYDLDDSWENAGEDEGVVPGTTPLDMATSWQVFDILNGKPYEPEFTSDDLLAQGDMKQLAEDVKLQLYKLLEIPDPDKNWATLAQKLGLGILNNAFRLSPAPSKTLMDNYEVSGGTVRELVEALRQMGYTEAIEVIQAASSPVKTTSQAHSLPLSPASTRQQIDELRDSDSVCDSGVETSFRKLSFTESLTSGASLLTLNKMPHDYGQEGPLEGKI
# Chain of Nuclear factor erythroid 2-related factor 2 (Homo sapiens) (Q16236 whole entry, looked up): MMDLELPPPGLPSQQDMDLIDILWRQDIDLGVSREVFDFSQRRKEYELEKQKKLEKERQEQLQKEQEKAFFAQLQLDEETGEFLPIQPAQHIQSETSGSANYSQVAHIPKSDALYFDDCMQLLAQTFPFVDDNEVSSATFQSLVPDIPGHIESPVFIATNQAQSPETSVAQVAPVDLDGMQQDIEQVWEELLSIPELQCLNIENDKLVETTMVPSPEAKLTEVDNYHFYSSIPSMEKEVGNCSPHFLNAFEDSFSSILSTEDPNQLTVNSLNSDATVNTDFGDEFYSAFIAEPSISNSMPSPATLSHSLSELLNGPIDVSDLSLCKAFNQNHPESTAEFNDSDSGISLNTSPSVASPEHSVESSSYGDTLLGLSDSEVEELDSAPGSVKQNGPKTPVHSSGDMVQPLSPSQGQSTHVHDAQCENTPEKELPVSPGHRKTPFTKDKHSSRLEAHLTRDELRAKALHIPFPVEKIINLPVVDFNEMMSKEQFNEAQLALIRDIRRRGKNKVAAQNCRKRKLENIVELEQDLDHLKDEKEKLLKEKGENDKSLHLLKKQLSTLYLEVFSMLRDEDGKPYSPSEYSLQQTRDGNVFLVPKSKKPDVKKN
# Chain of Signal transducer and activator of transcription 3 (Homo sapiens) (P40763 whole entry, looked up): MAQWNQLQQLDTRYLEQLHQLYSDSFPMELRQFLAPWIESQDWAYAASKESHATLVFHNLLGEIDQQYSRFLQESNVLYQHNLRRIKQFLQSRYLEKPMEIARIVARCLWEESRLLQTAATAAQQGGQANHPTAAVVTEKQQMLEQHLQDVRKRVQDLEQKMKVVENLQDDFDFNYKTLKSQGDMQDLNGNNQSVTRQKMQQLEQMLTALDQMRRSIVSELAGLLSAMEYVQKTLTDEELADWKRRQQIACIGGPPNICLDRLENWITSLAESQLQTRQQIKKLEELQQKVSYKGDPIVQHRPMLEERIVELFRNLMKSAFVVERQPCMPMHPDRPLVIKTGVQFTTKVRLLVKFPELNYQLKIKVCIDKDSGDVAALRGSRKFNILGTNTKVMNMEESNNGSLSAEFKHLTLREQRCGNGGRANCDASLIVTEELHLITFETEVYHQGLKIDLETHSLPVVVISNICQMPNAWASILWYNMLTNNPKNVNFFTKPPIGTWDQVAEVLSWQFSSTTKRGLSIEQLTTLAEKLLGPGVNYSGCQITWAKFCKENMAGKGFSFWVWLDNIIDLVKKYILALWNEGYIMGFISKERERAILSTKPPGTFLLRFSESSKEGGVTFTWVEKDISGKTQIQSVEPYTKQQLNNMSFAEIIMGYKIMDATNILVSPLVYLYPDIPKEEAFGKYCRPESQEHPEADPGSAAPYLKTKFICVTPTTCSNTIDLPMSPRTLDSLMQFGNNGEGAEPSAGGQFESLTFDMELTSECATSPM
Compound,outcome [1],outcome [2],outcome [3],outcome [4],outcome [5],outcome [6],outcome [7],outcome [8],outcome [9],outcome [10],AC50 [1],AC50 [2],AC50 [3],AC50 [4],AC50 [6],AC50 [9],AC50 [8]
Cc1cc(C)cc(C)c1,inactive,inactive,inactive,inactive,inactive,inactive,inactive,inactive,inactive,inactive,,,,,,,
CC(C)(C)c1ccccc1O,inactive,inactive,inactive,inactive,inactive,inactive,inactive,inactive,inactive,inactive,,,,,,,
N#Cc1cccnc1,inactive,,inactive,inactive,inactive,inactive,inactive,inactive,inactive,inactive,,,,,,,
CN(C)C(=S)S,inactive,,inactive,inactive,inactive,inactive,inactive,inactive,inactive,inactive,,,,,,,
O=C(N[C@H]1CN2CCC1CC2)c1ccc2c(c1)OCCO2,inactive,,inactive,inactive,inactive,inactive,inactive,inactive,inactive,inactive,,,,,,,
COc1ccccc1N,inactive,,inactive,inactive,inactive,inactive,inactive,inactive,inactive,inactive,,,,,,,
OCCN(CCO)CCO,inactive,inactive,inactive,inactive,inactive,inactive,inactive,inactive,inactive,inactive,,,,,,,
Clc1cccc(Cl)c1,inactive,inactive,inactive,inactive,inactive,inactive,inactive,inactive,inactive,inactive,,,,,,,
CC(C)O.CC(C)O.OCCN(CCO)CCO.OCCN(CCO)CCO.[Ti],inactive,inactive,inactive,inactive,inactive,inactive,inactive,inactive,inactive,inactive,,,,,,,
O=C(O)C1(c2ccc3c(c2)OC[C@H](Cc2ccc(-c4ccccc4)cc2)[C@H]3O)CCCC1,,,,,inactive,,inactive,inactive,,inactive,50 µM (active),76 µM (active),80.5 µM (active),91.5 µM (active),11.4 µM (active),81.6 µM (active),
Oc1c(Cl)cc(Cl)cc1Cl,inactive,,inactive,inactive,inactive,inactive,inactive,,inactive,inactive,,,,,,,
CCCCCCCCCCCCc1cccc(S(=O)(=O)O)c1,inactive,inactive,inactive,inactive,inactive,inactive,inactive,,inactive,inactive,,,,,,,45 µM (active)
Oc1cc(Cl)c(Cl)cc1Cl,inactive,inactive,inactive,inactive,inactive,inactive,inactive,inactive,inactive,inactive,,,,,,,
Clc1cccc(Cl)c1Cl,inactive,inactive,inactive,inactive,inactive,inactive,inactive,inactive,inactive,inactive,,,,,,,
